About 13,000 (27%) of roughly 48,000 compounds showed an effect of 50% or more. The list shows a part of the results.

This is an account of results in ChEMBL document CHEMBL3988442, “University of Dundee, Small-Polar-MMV Screening Library” (2021).

This test relates to Wolbachia pipientis. Put plainly: Anti-Wolbachia Cell-Based Screen. Details: scale not given: in the data most compounds retested in dose-response had high values. It counts as functional. The following applies: 5 µM.
As to `COc1ccc(CC(C)(O)CNC(=O)Cc2ccc(F)cc2)cc1` (centres undefined), the “Percent Effect” value came out at 8.313%.

On to `Cc1nc(C)n(CC2CN(CCn3cccn3)CCO2)n1` (centres undefined), for which the “Percent Effect” value was 6.801%. The figure for `COc1ncccc1-c1nc(-c2ccccn2)nn1C1CCS(=O)(=O)C1` (centres undefined) is 10.63%. As to `CC(C)Oc1ccccc1CNC(=O)c1[nH]ncc1Br`, the “Percent Effect” value turned out to be 24.22%.

As for `COc1ccc(C(CO)NC(=O)Nc2cccnc2)cc1` (centres undefined), the “Percent Effect” value is -17.84%. Regarding `Cc1cnc(CN(C)C2CCCN(c3cccnn3)C2)cn1` (centres undefined), the “Percent Effect” value amounted to 107%. Then `CN1CCN([C@@H]2CN(C(=O)c3ccsc3)[C@@H]3CCCO[C@H]23)CC1`, with -4.041%. As to `Cc1nc(CN2CCCC(CCc3ccccc3C(F)(F)F)C2)co1` (centres undefined), the “Percent Effect” value is on record as 3.253%. Consider `O=C(O)COc1ccc(CN2CCCC(Cc3cccnc3)C2)cc1` (centres undefined), for which the “Percent Effect” value turned out to be 125.7%. For `Cc1ccnc(C2(C)CCCN2S(=O)(=O)c2c(C)noc2C)n1` (centres undefined), the “Percent Effect” value came to 125.2%.

As to `CN(C)C(=O)CN1C[C@@H]2CC[C@H](C1)N(C(=O)CCCn1cncn1)C2`, the “Percent Effect” value was 9.651%. Take `O=C(O)C(F)(F)F.O=C1CC2(CNCCN(C(=O)Nc3ccccc3)C2)CN1` (centres undefined): the “Percent Effect” value is on record as -25.05%. With `CCOCC(=O)N1Cc2nnn(C)c2C(COCc2ccccn2)C1.O=C(O)C(F)(F)F` (centres undefined), the “Percent Effect” value is listed as 0.961%.

As for `CN(C)C(=O)CCS(=O)(=O)Cc1cc(Cl)c2c(c1)OCO2`, the “Percent Effect” value is reported as 106.6%. On to `CO[C@H]1C[C@@H](O)C12CCN(Cc1nc(C(F)(F)F)no1)CC2`, for which the “Percent Effect” value was 107.1%. Then `COC(=O)c1ccc(Cl)c(NS(=O)(=O)c2cn(C)cn2)c1`, with 1.86%. For `CN1CCN(Cc2cnc3n2CCN(C(=O)c2ccnnc2)C3)CC1`, the “Percent Effect” value is recorded as -11.55%. With `Cc1nn(C)c(C)c1CCC(=O)NCc1cccnc1OC1CCCC1`, the “Percent Effect” value is 8.443%. `Cc1cc(C(=O)N2CCCC(n3cccn3)C2)c(C)n1C1CC1` (centres undefined): the “Percent Effect” value is reported as 121.6%. On to `Cl.Cl.c1cnc(NCc2cncc3c2CCN(Cc2ccsc2)C3)nc1`, for which the “Percent Effect” value is 10.62%. On to `Cc1nc(NC(=O)C(C)N2CCN(c3cnccn3)CC2)sc1C` (centres undefined), for which the “Percent Effect” value is recorded as 1.711%. On to `COc1cccc(OCC2CCCN(C(=O)c3ccc(N)nc3)C2)c1` (centres undefined), for which the “Percent Effect” value was determined as -26.62%. On to `CSCCN(C)C(=O)C1(c2ccc(F)cc2F)CCOCC1`, for which the “Percent Effect” value is -17.49%. Take `COc1ccccc1CN1CC[C@H]2C[C@@H](C(=O)N3CCCC3)O[C@H]2C1.O=C(O)C(F)(F)F`: the “Percent Effect” value is listed as 2.639%. Consider `CN(C)CCO[C@H]1CN(Cc2ccco2)[C@@H]2COC[C@H]12.O=C(O)C(F)(F)F.O=C(O)C(F)(F)F`, for which the “Percent Effect” value is 94.89%.

With `CCS(=O)(=O)N1CC(=O)N(Cc2ccccc2OC)CC(O)C1` (centres undefined), the “Percent Effect” value stood at 89.74%. In the case of `COCc1noc(CCNc2nc(CC3CC3)nc3c2CCNCC3)n1`, the “Percent Effect” value is reported as -2.883%.

On to `CCCc1nc(CN2CCCCC2Cn2cncn2)cs1` (centres undefined), for which the “Percent Effect” value is reported as 92.11%. As for `Cc1c(C(=O)NC(CN2CCCC2=O)c2ccccc2)cnn1C` (centres undefined), the “Percent Effect” value is -6.718%.

As to `Cc1cc(N2CCC(n3cc(CCCO)nn3)CC2)ccn1`, the “Percent Effect” value turned out to be 1.957%.

On to `Cc1cc(C)nc(NC2CCCN(CCCc3ccccc3)C2)n1` (centres undefined), for which the “Percent Effect” value was determined as 120.4%.

With `N#Cc1cccnc1N1CCCC(CO)(Cc2cccc(Cl)c2)C1` (centres undefined), the “Percent Effect” value is -4.475%. Turning to `CC(CNC(=O)N1CCC(CO)CC1)Cc1cccs1` (centres undefined), the “Percent Effect” value stood at -8.447%. Then `Cc1cc(CNCC2CCCN(C(=O)OC(C)(C)C)C2)no1` (centres undefined), with -1.865%.
